For the first experiment, the target named is JOSD1. Nature of the experiment: pooled miR-30 sensor sort-seq; sequence = guide strand. Conditions: shRNA.
With TAGAAACTTCCTGAGCTCGCTC, the sensor-assay potency score (higher = more potent) came out at 0.337. On the same count and under the same terms, the value for TACCTCTTCTGGTACCACCAGC was -0.788; that for TTGTGAGGTGTCACCATGGTGT was -0.922. The same measure, in the same setting: the value for TTGGAGTCGAGGTTGTAGTAGG was -0.655.

As for ATCTCTTGCAGCGTATCCCGGG, the sensor-assay potency score (higher = more potent) is -0.409. On the same count and under the same terms, the value for TTCCTGAGCTCGCTCTCGCCTC was -1.09.

As for TCGAACACAGATCCAGTGCTGC, the sensor-assay potency score (higher = more potent) is -0.708.

For the next experiment, the target named is KAAG1. Described as above. Conditions: shRNA.
Turning to AAGAGCGTGCTTGTGTACCGCA, the sensor-assay potency score (higher = more potent) was -0.0933. Same read-out and setting: for TCAGTTTCTCGTTCGTTTCAGG the value was -0.203; for TTTCTCGTTCGTTTCAGGAGGC, 0.381.

TGGATTCGTCAGTTTCTCGTTC yielded a sensor-assay potency score (higher = more potent) of -0.583.

As to TTCTCGTTCGTTTCAGGAGGCG, the sensor-assay potency score (higher = more potent) was -0.584. On the same count and under the same terms, the value for TCGTTTCAGGAGGCGATCCCGC was -1.24; that for TGCTTGTGTACCGCAACGGGGA was -1.14; that for ATTCGTCAGTTTCTCGTTCGTT was -0.19.

TCAGCCCGTCGTGAAGAGCGTG yielded a sensor-assay potency score (higher = more potent) of -1.18. On the same count and under the same terms, the value for TCTCGTTCGTTTCAGGAGGCGA was -0.839. Same read-out and setting: for TTTCAGGAGGCGATCCCGCGCC the value was -0.845. The sequence TTCGTCAGTTTCTCGTTCGTTT had a sensor-assay potency score (higher = more potent) of -0.143.

The target in a further experiment is KBTBD10. Described as above. The following applies: shRNA.
Regarding TTGTACATTTTTTGTCATCTGT, the sensor-assay potency score (higher = more potent) was -0.405.

TTTTGCTGGGTAACAATGCTGG: the sensor-assay potency score (higher = more potent) was -0.684. Same read-out and setting: for TTTGCCTGCAACTACATAGATT the value was -1.51. Same read-out and setting: the value for TGAAGCATAACGTATTTCCTTC was -0.295; that for TTGCATACAGAGATCCAGCCAG was -0.134; that for TTGTCTAGCACTACCTCCTTTT was -0.574. Sequence TAGCTCCTGAAGCATAACGTAT showed a sensor-assay potency score (higher = more potent) of -1.66. Same read-out and setting: for TAAGGTAGCATTCATTTTCCGT the value was -0.0345. Same read-out and setting: the value for TTGCTAGGCAACTAGCTCCTGA was -0.209; that for TATGTCATTGACTTCAGTGGGT was 0.618; that for TTTATCATCCACCTCTCCCAGA was -0.692. On the same count and under the same terms, for ATTGTCTAGCACTACCTCCTTT the value was -0.463.

A further experiment has as its target KBTBD12. Described as above. Conditions: shRNA.
As for TTTAATAACACCGACACACTTT, the sensor-assay potency score (higher = more potent) amounted to 0.48. Still for that read-out and setting: the value for TTCTTTGTTATGATTTACCCAT was -0.456. Same read-out and setting: for TTCTTCATCAGGAAGATCCATC the value was -0.961; for TTCATCAGGAAGATCCATCTGA, 0.942. The same measure, in the same setting: the value for TATATTTTTGACACACACTGAA was 0.336; that for TGGTCATCTAGCTACAACCTAC was -1.11.

Regarding TTATTCAGTAAATTCAAGCTAT, the sensor-assay potency score (higher = more potent) is -0.287.

TACAGCTGTACTGAATCGGTAC registered a sensor-assay potency score (higher = more potent) of -0.257. The same measure, in the same setting: for TATGTCTTGATCTGATTCCTGA the value was 0.119.

For the origin of these results see the OligoGym collection.
Further: reference of the scale not given here.
